Laboratory results reported in PubChem BioAssay (NCI).
This is part of a sample that, as a whole, favours compounds with a hit. Of some 79,000 tested, about 15% had one in any assay. Unmarked numbers belong to inactive results. The source made the active and inactive calls. No stated cut-off is given here; in the data, active means growth inhibition above about 70%; inactive means the rest.

Assays:
[1] = NCI Yeast Anticancer Drug Screen. Data for the rad50 strain (AID 155);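 further: 0% = growth of vehicle-only cultures of the same strain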; conditions: S. cerevisiae rad50 strain growth inhibition, active compounds read high
How it was run: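 Readout: growth inhibition relative to vehicle-treated cultures. Compound exposure was carried out in a genetically defined yeast strain deficient in DNA damage repair.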

[2] = NCI Yeast Anticancer Drug Screen. Data for the mec2-1 strain (AID 157); conditions: S. cerevisiae mec2-1 strain, active compounds read high
How it was run: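 Compounds were applied to mec2-1 yeast cells. Their growth was then compared with that of vehicle-treated cultures to give growth inhibition.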

[3] = NCI Yeast Anticancer Drug Screen. Data for the sgs1 mgt1 strain (AID 161);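 further: 0% = growth of cultures given vehicle only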; conditions: S. cerevisiae sgs1 mgt1 strain, active compounds read high
How it was run: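 Yeast cells carrying a defined DNA-repair defect were exposed to test compounds. Growth inhibition was measured relative to vehicle-treated controls.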

[4] = NCI Yeast Anticancer Drug Screen. Data for the cln2 rad14 strain (AID 165);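 further: 0% = growth equal to vehicle treated cultures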; conditions: S. cerevisiae cln2 rad14 strain, active compounds read high
How it was run: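 Strain: cln2 rad14 yeast, altered in cell cycle control and DNA damage repair. Read-out: growth inhibition vs vehicle.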

[5] = NCI Yeast Anticancer Drug Screen. Data for the bub3 strain (AID 167); conditions: S. cerevisiae bub3 mutant strain, active compounds read high
How it was run: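 Readout: yeast growth inhibition, expressed relative to vehicle-only wells. The test organism is a mutant strain from a panel with lesions in DNA repair or checkpoint genes.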

[6] = NCI Yeast Anticancer Drug Screen. Data for the mlh1 rad18 strain (AID 175); conditions: S. cerevisiae mlh1 rad18 strain growth inhibition, active compounds read high
How it was run: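 A repair-deficient yeast strain is exposed to test compound, and growth is scored relative to vehicle-treated controls.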

[7] = at 5.0 µM (retest, dose inferred, filed as 0.5)
[8] = at 50.0 µM (retest, dose inferred, filed as 5.0)

| Compound | growth inhibition [1, 7] | growth inhibition [1, 8] | growth inhibition ([1]; at 50.0 µM) | growth inhibition [2, 7] | growth inhibition [2, 8] | growth inhibition ([2]; at 50.0 µM) | growth inhibition [3, 7] | growth inhibition [3, 8] | growth inhibition ([3]; at 50.0 µM) | growth inhibition [4, 7] [%] | growth inhibition [4, 8] | growth inhibition ([4]; at 50.0 µM) | growth inhibition [5, 7] | growth inhibition [5, 8] | growth inhibition ([5]; at 50.0 µM) | growth inhibition [6, 7] | growth inhibition [6, 8] | growth inhibition ([6]; at 50.0 µM) |
| --- | --- | --- | --- | --- | --- | --- | --- | --- | --- | --- | --- | --- | --- | --- | --- | --- | --- | --- |
| O=C(Nc1ccc(Br)cc1)Oc1ccccc1C(=O)Nc1ccccc1 | 6% | 95% (active) | 79.1% (active) | 1% | 96% (active) | 70.3% (active) | 0% | 98% (active) | 91% (active) | 2 | 94% (active) | 54.2% | 5% | 98% (active) | 89.9% (active) | 4% | 96% (active) | 97.8% (active) |
| CC(=O)N1C(c2[nH]c3ccccc3c2-c2ccccc2)CCN1c1ccccc1 (configuration not stated) | -12% | 74% (active) | 64.1% | -2% | 51% | 54.7% | 14% | 87% (active) | 83.2% (active) | 7 | 73% (active) | 69.9% | -5% | 87% (active) | 63.2% | -9% | 83% (active) | 71% (active) |
| CC1C/C(=N\N(C)C)C(C#N)(C#N)C1(C#N)C#N (configuration not stated) | 30% | 99% (active) | 81% (active) | 45% | 99% (active) | 81.1% (active) | 26% | 97% (active) | 66.5% | 27 | 79% (active) | 37.8% | 47% | 99% (active) | 62.2% | 59% | 99% (active) | 92% (active) |
| CNC(=S)/N=c1/sc([N+](=O)[O-])c(C)n1C | -26% | -4% | 65.5% | -6% | 0% | 12.5% | -7% | 7% | 67.7% | -33 | -14% | -1.95% | -4% | 5% | 44.9% | -20% | -12% | 54.8% |
| O=c1[nH]c(=O)c2cc([N+](=O)[O-])cc([N+](=O)[O-])c2[nH]1 | 9% | 75% (active) | 50.6% | 6% | 57% | 73.7% (active) | 12% | 78% (active) | 54.9% | -3 | 63% | 25.7% | 8% | 70% (active) | 78.3% (active) | 5% | 38% | 75% (active) |
| O=C1C(c2ccccc2)CS(=O)(=O)CC1c1ccccc1 (configuration not stated) | -10% | 0% | 14% | -8% | 7% | 2.85% | 5% | 7% | 57.1% | 3 | -4% | 7% | -3% | -12% | -7.65% | 13% | 9% | 12.6% |
| CCCCCCCCCCCCCCCC(=O)N1CC[N+](C)(C)CC1 | 34% | 99% (active) | 99.3% (active) | 5% | 100% (active) | 99.6% (active) | 73% (active) | 99% (active) | 60% | 5 | 99% (active) | 98.2% (active) | 16% | 99% (active) | 99.2% (active) | -34% | 99% (active) | 99.5% (active) |
| C/C(CCC(=O)O)=N/Nc1ccc(C(=O)O)cc1 | 11% | 74% (active) | 66% | 0% | 71% (active) | 5.4% | 1% | 64% | 17.9% | 7 | 91% (active) | 5.85% | 2% | 91% (active) | 31.4% | 5% | 89% (active) | 23.7% |
| CC1(C)CCCC12C=NCC2 (configuration not stated) | 2% | 16% | 17.8% | -2% | 18% | -1.15% | -1% | 11% | 31.9% | 1 | 1% | -3.95% | 2% | 10% | 43.1% | -28% | 27% | 22.9% |
| Fc1ccc(NC(=S)SCc2ccc(Cl)cc2)c(F)c1 | 19% | 99% (active) | 99.3% (active) | 11% | 99% (active) | 99.6% (active) | 13% | 99% (active) | 99.5% (active) | -2 | 99% (active) | 99.4% (active) | 19% | 98% (active) | 99.5% (active) | 7% | 98% (active) | 99.5% (active) |
| CCCCCCC1CC(=O)C1(Cl)Cl (configuration not stated) | -9% | 100% (active) | 89.1% (active) | -16% | 100% (active) | 93.3% (active) | -17% | 100% (active) | 90.1% (active) | -4 | 100% (active) | 92.5% (active) | -32% | 100% (active) | 92% (active) | 12% | 100% (active) | 86.2% (active) |
| Cc1ccc(O)c(Cc2ccc(Cl)cc2)c1 | -146% | 97% (active) | 74.7% (active) | -54% | 99% (active) | 99.8% (active) | -56% | 99% (active) | 64.3% | -80 | 99% (active) | 99.5% (active) | -76% | 98% (active) | 99.6% (active) | -119% | 96% (active) | 99.6% (active) |
| CN(C)c1ccc(C(O)(Cc2cccnc2)c2ccc(N(C)C)cc2)cc1 | -3% | 2% | 39.2% | -4% | 6% | 36.8% | -2% | 4% | 53% | -1 | -4% | 13.3% | -3% | 1% | 72% (active) | -5% | 8% | 54.9% |
| CC(=O)Nc1ccc(NC(=S)Nc2ccc(NC(C)=O)cc2)cc1 | 97% (active) | 99% (active) | 92% (active) | 47% | 100% (active) | 15% | 68% | 100% (active) | -1.7% | 43 | 99% (active) | -5.1% | 62% | 100% (active) | 0.6% | 82% (active) | 99% (active) | 13.8% |
| OC1CCCCC1Cc1ccc(Cl)cc1 (configuration not stated) | -2% | 56% | 90.5% (active) | 4% | 26% | 93.8% (active) | 4% | 31% | 65.3% | -2 | 30% | 90% (active) | 32% | 97% (active) | 98.8% (active) | -2% | 45% | 93.4% (active) |
| O=S(NCc1ccccc1)c1ccccc1 (configuration not stated) | -2% | 13% | 25.6% | 0% | 8% | 28.7% | -2% | -1% | 43.3% | -3 | 4% | 39.4% | 0% | 10% | 36.3% | -1% | 15% | 75.7% (active) |
| CC(=O)N(C1=CC(=O)c2ccccc2C1=O)c1ccc(Cl)cc1 | 95% (active) | 97% (active) | 96.7% (active) | 92% (active) | 98% (active) | 95% (active) | 95% (active) | 97% (active) | 95.2% (active) | 52 | 98% (active) | 90.8% (active) | 89% (active) | 98% (active) | 90.5% (active) | 92% (active) | 98% (active) | 93.5% (active) |
| COc1ccc(C2c3cc4c(cc3OC(N3CCOCC3)C2C)OCO4)c(OC)c1 (configuration not stated) | -3% | 88% (active) | 95.9% (active) | -10% | 95% (active) | 94.9% (active) | 2% | 79% (active) | 80.8% (active) | 18 | 99% (active) | 73.2% (active) | 7% | 98% (active) | 98% (active) | -26% | 96% (active) | 97.4% (active) |
| COc1cc2c(c(OC)c1OC)-c1ccc(O)c(=O)cc1C(N=Cc1ccccc1)CC2 (configuration not stated) | -5% | -5% | -17.9% | -6% | -7% | -4.45% | -8% | -3% | -5.3% | -7 | 4% | 31.9% | -2% | -2% | 0.2% | -2% | 0% | 18.8% |
